Several values for one entry are separate records, joined by “and”; a condition that tells them apart may be missing. Equal values may be shown once. About 3,000 (1%) of roughly 290,000 compounds were called active. Rule as the data show it: active = inhibition mostly above about 36% (no sharp cut-off); inactive = mostly below about 34%. The list comes from a sample in which actives are over-represented; it also holds similar structures and randomly drawn compounds. Some compounds were tested as several samples or in several runs, with calls that do not always agree.
test: NOD1 signaling inhibitors, primary screen, cell-based, luminescence, uHTS (AID 1578); conditions: NOD1-driven NF-kB luciferase reporter cells, at 4 µM, stronger effect = higher value;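 also: HEK-293T reporter cells stimulated with the NOD1 agonist gamma-tri-DAP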

| SMILES | inhibition |
| --- | --- |
| Cc1ccc(S(=O)(=O)CC(=O)Nc2cc(C)on2)cc1 | 24.4% (inactive) |
| Cc1c(C(=O)N2CCCC2)sc(NC(=O)c2ccco2)c1C#N | 48.7% (active) |
| COc1cccc2c1cc1c(=O)n(CC(=O)N3CCCCCC3)nc(C)n12 | -16% (inactive) |
| CCc1ccc(N2CN=c3s/c(=C\c4ccccc4)c(=O)n3C2)cc1 | -13% (inactive) |
| CCOC(=O)c1cccc(NC(=O)/C=C/c2ccc3c(c2)OCO3)c1 | 98% (active) |
| COc1cc(OC)cc(C(=O)OC/C(O)=C(\C#N)c2nc3ccccc3[nH]2)c1 | -0.4% (inactive) |
| COc1ccc2[nH]c3c(N4CCN(Cc5ccc6c(c5)OCO6)CC4)ncnc3c2c1 | 23.1% (inactive) |
| CC1CCN(S(=O)(=O)c2ccc3c(c2)NC(=O)CS3)CC1 | -43.2% (inactive) |
| Cn1cnnc1SCc1ccc(C#N)cc1Cl | -35.4% (inactive) |
| Cc1cc(NC(=O)Nc2ccc(Cl)cc2)n(C)n1 | -7.2% (inactive) |
| CCN1CCN(C(c2cccs2)C(C)NC(=O)C(=O)N2CCCCC2)CC1 (stereo unspecified) | -23.8% (inactive) |
| O=C(O)CSc1cccc2cccnc12 | 36% (inactive) and 65.2% (active) |
| O=S1(=O)CCOCCCN1Cc1cccc(F)c1 | -39.7% (inactive) |
| COc1ccc(C(=O)Oc2cccc(Nc3ncnc4ccccc34)c2)cc1OC | 29.6% (inactive) |
| C[n+]1c2n(c3ccccc31)N=C(c1ccccc1)CS2 | 5% (inactive) and 22.1% (inactive) |
| CCOc1cccc(-c2cc(C(=O)Nc3ccon3)c3ccccc3n2)c1 | -14% (inactive) |
| O=C(Nc1ccccc1C(=O)O)c1ccc(Br)c(S(=O)(=O)NCc2ccccc2)c1 | -0.6% (inactive) |
| Cc1sc2nc(SCC(=O)N(C)Cc3ccccc3)n(-c3ccccc3)c(=O)c2c1C | 3.3% (inactive) |
| CC1CN(S(=O)(=O)c2ccccc2)CC(C)O1 (stereo unspecified) | -8.4% (inactive) |
| CCN(CC)C(=O)Oc1ccc2ccccc2c1Br | -53.4% (inactive) |
| Cc1ccc(C(=O)N/N=C(/CC(=O)c2cccs2)C(F)(F)F)cc1 | 70% (active) |
| Cc1ccc(NC(=O)C2CCN(S(=O)(=O)c3ccc4c(c3)NC(=O)C(C)S4)CC2)cc1C (stereo unspecified) | 6.5% (inactive) |
| Cc1cc(C)n(NC(=S)NC2CCCC2)c(=O)c1C#N | -10.5% (inactive) |
| Clc1ccc(NNc2ccnc3cc(Cl)ccc23)cc1 | -35.6% (inactive) |

| SMILES | inhibition |
| --- | --- |
| O=C(C1=NNCC1c1ccccc1)C1CO1 (stereo unspecified) | -5.4% (inactive) |
| COc1ccc(Cn2c(/C=C/c3ccccc3)nc3ccccc32)cc1 | -65.7% (inactive) |
| CCNc1ccc([N+](=O)[O-])cc1 | -1.6% (inactive) |
| Cc1ccc2nsnc2c1S(=O)(=O)Nc1ccccc1C(=O)O | -10.2% (inactive) |
| Cc1cccnc1CN1CCN(C(=O)CCc2nnc(CCc3ccccc3)o2)CC1 | -55.3% (inactive) |
| O=C(CN1C(=O)c2ccccc2C1=O)Oc1ccc(Cl)cc1 | -14.3% (inactive) |
| CC1CC(=O)N(CC(=O)NCc2ccccc2)c2ccccc2S1(=O)=O (stereo unspecified) | -32.8% (inactive) |
| O=C(/C=C/c1ccccc1)NC1CCS(=O)(=O)C1 (stereo unspecified) | -20% (inactive) |
| CC(C)(C)C(=O)NC(=S)Nc1sc2c(c1C#N)CCCCC2 | -10.7% (inactive) |
| COc1cccc(OCC(O)CN2CCN(c3ccccc3)CC2)c1 (stereo unspecified) | 2.2% (inactive) and -2.1% (inactive) |
| CCC(C)C(NC(=O)C(CC(C)C)NC(=O)C(CO)NC(=O)C1CCC(=O)N1)C(=O)OC (stereo unspecified) | -36% (inactive) |
| COc1ccc(-c2cc3nc(C)cc(C)n3n2)cc1 | -76.5% (inactive) |
| CC1CCCN(CC(=O)Nc2ccc(S(=O)(=O)N3CCCCCC3)cc2)C1 (stereo unspecified) | -8.7% (inactive) |
| CCOC(=O)CNC(=O)C1Cc2ccccc2CN1S(=O)(=O)c1cccs1 (stereo unspecified) | -33% (inactive) |
| CCOc1ccc(NS(=O)(=O)c2ccc(C(=O)N(CC)CC(=O)NCc3cccs3)cc2)cc1 | -1.7% (inactive) |
| CCOP(=O)(c1ccc(N(C)C)cc1)C(O)c1ccccc1 (stereo unspecified) | -12.2% (inactive) |
| CCNS(=O)(=O)c1ccc2c(c1)NCC2 | -16.1% (inactive) |
| Cc1cc(Cl)c(S(=O)(=O)Nc2cc(S(=O)(=O)N3CCOCC3)ccc2F)cc1OCC(N)=O | -11.8% (inactive) |
| CCn1c(SCC(=O)Nc2nc(-c3ccccc3)cs2)nnc1-c1ccccc1O | 12.7% (inactive) |
| CN(C1CCCCC1)S(=O)(=O)c1ccc(NC(=O)c2ccco2)cc1 | 1.3% (inactive) |
| Oc1cccc2ccc(/C=C/c3cccs3)nc12 | -7.6% (inactive) |
| CCSC1=NN2CCS(=O)(=O)N=C2S1 | 44.5% (active) |
| COc1ccc(-c2nc3c4ccccc4ccn3c2CN2CCCCC2)cc1OC | -8.1% (inactive) |
| Cc1cc(-c2ccc(C)c(S(=O)(=O)N3CCN(c4ccccn4)CC3)c2)on1 | -13% (inactive) |

| SMILES | inhibition |
| --- | --- |
| Cc1ccc(C(=O)/C=C/c2ccc(Br)cc2)o1 | 21% (inactive) |
| Cc1cccc(N2CCN(c3nc4nonc4nc3N3CCSCC3)CC2)n1 | -22.4% (inactive) |
| COCCn1c(=S)[nH]c2cc(C(=O)N3CCN(Cc4ccc5c(c4)OCO5)CC3)ccc2c1=O | -2.2% (inactive) |
| O=C(/C(=C/O)N=Nc1ccccc1)c1cccs1 | -9.4% (inactive) |
| NC(=S)NN=C1c2cc(OCCN3CCOCC3)ccc2-c2ccc(OCCN3CCOCC3)cc21 | 42.8% (active) |
| CC1CC(=S)Nc2ccccc2N1Cc1ccccc1 (stereo unspecified) | -2.8% (inactive) |
| NC1=NC(=O)/C(=C/c2cn(CCC(=O)O)nc2-c2ccc(Cl)cc2)S1 | -34.5% (inactive) |
| Cc1cccc(Cc2nnc(CCC(=O)N(C)Cc3ccncc3C)o2)c1 | -15.4% (inactive) |
| O=C(CSc1nnc(NC(=O)C2CC2)s1)NCc1ccc(F)cc1 | -10% (inactive) |
| CCC(NC(=O)NNC(=O)c1ccncc1)(C(F)(F)F)C(F)(F)F | -3.5% (inactive) |
| Cc1ccc2c(c1)C1CN(C)CCC1N2C(=S)NC(=O)c1ccc(Cl)cc1Cl (stereo unspecified) | -10.8% (inactive) |
| Cc1ccc(NC(=O)c2ccoc2C)cc1C | 112% (active) |
| O=c1cnc2ccccc2n1Cc1ccc(Br)cc1 | -18.3% (inactive) |
| CC1=CS/C(=C(/C#N)C(=O)NCc2ccco2)N1c1ccccc1 | 4% (inactive) |
| COc1ccccc1/C=C(/C(=O)OCC(N)=O)c1ccccc1 | 0.8% (inactive) |
| CCOC(=O)c1c(C)[nH]c(C(=O)C(C)Cl)c1C (stereo unspecified) | 58.6% (active) |
| O=C(c1cc2sccc2n1Cc1ccccc1)N1CCCc2ccccc21 | 34.8% (active) |
| C/C(=N/OCC(=O)NCCCCCCNC(=O)CO/N=C(/C)c1cccs1)c1cccs1 | -2.7% (inactive) |
| CC(C)(C)n1nnnc1C(c1ccc(C(F)(F)F)cc1)N(Cc1ccc(F)cc1)Cc1ccco1 (stereo unspecified) | -13.2% (inactive) |
| CC(C)(C)c1cc(CCC(=O)NCCc2ccccn2)cc(C(C)(C)C)c1O | -9.5% (inactive) |
| CCCNC(=S)NC1CC2CCC(C1)N2Cc1ccccc1 (stereo unspecified) | 0.5% (inactive) |
| C=CCSc1nnc(N2C(=O)C(O)=C(C(=O)c3ccco3)C2c2ccccc2F)s1 (stereo unspecified) | -10.7% (inactive) |
| CN(C)CCCN(Cc1cc2cc3c(cc2[nH]c1=O)OCO3)C(=S)Nc1ccccc1 | -23.7% (inactive) |
| CCOc1ccc(Cl)cc1CNCCCSc1ncccn1 | 5.6% (inactive) |

| SMILES | inhibition |
| --- | --- |
| Cc1cccc(NS(=O)(=O)c2cc(NC(=O)CC(=O)c3ccc([N+](=O)[O-])cc3)ccc2C)c1 | 41.5% (inactive) |
| CCOC(=O)c1c(C)[n+]([O-])c2ccc3c(non3O)c12 | -24.8% (inactive) |
| O=C(CSc1nnc(Cc2ccccc2)o1)NC1CCCCC1 | -2.8% (inactive) |
| CC1CCCC(C)N1C(=O)c1cccc2c1-c1ccccc1/C2=N/O (stereo unspecified) | 75.8% (active) |
| O=C(Nc1nc(-c2nc3ccccc3s2)cs1)c1ccc(S(=O)(=O)N2CCOCC2)cc1 | 47.5% (inactive) |
| CCc1ccc(NC(=O)CCCN2C(=S)NC(C)(C)CC2C)cc1 (stereo unspecified) | -30.4% (inactive) |
| OC(COC(c1ccc(F)cc1)c1ccc(F)cc1)CN1CCCC1 (stereo unspecified) | 40.5% (active) |
| O=C(Cc1ccc(Br)c2ccccc12)N/N=C/c1ccccn1 | 7.4% (inactive) |
| O=CNCCc1nc2ccccc2n1CCc1ccccc1 | 15% (inactive) |
| Cc1nc(-c2ccc(C(=O)Nc3cccc(F)c3)cc2)cs1 | 26.3% (inactive) |
| COc1ccc(S(=O)(=O)NCc2ccncc2)cc1OC | 24.7% (inactive) |
| CCc1cccc(C)c1NC(=O)C(c1ccccc1)N1CCC1=O (stereo unspecified) | -22.7% (inactive) |
| O=C1OCCC1Sc1nnc(-c2ccccc2)o1 (stereo unspecified) | 0.8% (inactive) |
| Cc1cc(Cl)ccc1NC(=O)CCCN1C(=O)CCC1=O | 1.3% (inactive) |
| Cc1sc2ncnc(NCC3COc4ccccc4O3)c2c1C (stereo unspecified) | 44.6% (inactive) |
| CCC(C(=O)NC(C)c1ccccc1)C(=O)NC(C)c1ccccc1 (stereo unspecified) | -9.8% (inactive) |
| O=C(O)CSc1c2c(nc3cc(C(=O)NCCN4CCOCC4)ccc13)CCC2 | 91.8% (active) |
| CCCN1C=CC(=C2C(=O)c3ccccc3C2=O)C=C1 | 97.9% (inactive) |
| COc1ccc(-c2onc3ccc(Cl)cc23)cc1 | -9.1% (inactive) |
| Cc1nn(C(C)(C)C)c(OC(=O)c2cccs2)c1Sc1ccccc1 | 68.5% (active) |
| CCOC(=O)C1=C(C)N=C2c3ccccc3C(=O)C2C1c1ccc(Cl)cc1 (stereo unspecified) | 16.6% (inactive) |
| CC1(C)CC(=O)c2sc(NC(=O)CCS(=O)(=O)c3ccccc3)nc2C1 | 71% (active) |
| O=c1c2c([nH]c3ccccc13)C(=C1CCCC1)CC2 | 2.8% (inactive) |
| COc1ccc(C(=O)N/C(N)=N/c2nc3ccccc3o2)cc1 | -46.2% (inactive) |

— PubChem BioAssay AID1578 (Sanford-Burnham Center for Chemical Genomics, 2009)
